# Sampled rows, rich in hits. Any-hit rate of the full collection: about 1.5%.
# FBPA coupling cs – coupling enzyme interference in Giardia aldolase counter-screen | AID 2472 | activity change, negative = inhibition, % at 58.2 µM, hits read low | actives 0.67% (n = 290,000) | coupling enzyme system counterscreen, AmpLite Red fluorescence; in the data active = activity change below about -30%
#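 Activity here indicates interference with the coupling reaction, not aldolase inhibition. Compounds at 57.5 uM final met coupling enzymes for 10 min at RT; substrate and AmpLite Red detection followed, with a 525/598 nm fluorescence read after 20 min.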
# TrxR1 inh – inhibitors of rat thioredoxin reductase 1; recombinant rTrxR1, NADPH fluorescence consumption, selenite substrate; Potency, µM (doses to about 114 µM), inactives show at the highest dose activity change, negative = inhibition, most hits filed as inhibitors; actives 1% (n = 390,000); AID 588453; note: potency is the fitted concentration of half-maximal effect; nearly all actives have a fitted effect of over 65% in size
# Target sequence (O89049 whole entry, looked up): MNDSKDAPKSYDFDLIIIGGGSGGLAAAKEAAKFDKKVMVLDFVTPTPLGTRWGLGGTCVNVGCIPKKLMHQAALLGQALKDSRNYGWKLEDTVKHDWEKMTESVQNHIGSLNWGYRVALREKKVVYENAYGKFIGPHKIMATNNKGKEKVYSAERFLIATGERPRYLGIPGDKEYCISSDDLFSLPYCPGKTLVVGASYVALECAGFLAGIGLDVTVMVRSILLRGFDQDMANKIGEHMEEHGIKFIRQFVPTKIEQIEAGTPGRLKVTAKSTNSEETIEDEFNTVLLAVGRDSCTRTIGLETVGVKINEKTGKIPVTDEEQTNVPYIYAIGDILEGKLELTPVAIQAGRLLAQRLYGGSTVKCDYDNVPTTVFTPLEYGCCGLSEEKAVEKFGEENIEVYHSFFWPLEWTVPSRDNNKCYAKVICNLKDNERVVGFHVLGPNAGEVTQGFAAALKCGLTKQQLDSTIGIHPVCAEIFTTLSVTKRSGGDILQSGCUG
#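 Rat TrxR1 (90 nM in the dispensed reagent) was pre-reduced with 400 uM NADPH for 5 min at room temperature, then incubated with compound for 15 min. After 400 uM selenite was added, NADPH fluorescence (Ex 340/Em 450 nm) was followed for 8 min.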
# Eya2 phos inh – blocks the phosphatase activity of human Eya2. recombinant Eya2, OMFP fluorescence dephosphorylation (OMFP is methylfluorescein phosphate). Potency, µM (top dose mostly 76.9 µM), inactives show at the highest dose activity, negative = inhibition, most hits filed as inhibitors. actives 0.006% (n = 330,000); note: potency is the fitted concentration of half-maximal effect
#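 Eya2 protein (added as 0.2 uM solution) was preincubated with compound for 10 min at ambient temperature in 50 mM HEPES pH 7.5, 50 mM NaCl, 5 uM MgCl2, 0.05% BSA, 1 mM DTT. OMFP (added at 50 uM) then reacted 10 min; fluorescence read at 485/525 nm.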
# TrxR1 substrate – rat thioredoxin reductase 1 substrate activity. purified TrxR1 substrate turnover, NADPH consumption readout. O89049. Potency, µM (top dose mostly 114 µM), for the others: top-dose activity change, negative = substrate turnover. actives 0.01% (n = 390,000); note: potency is the fitted concentration of half-maximal effect; nearly all actives have a fitted effect of over 50% in size
#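 Rat TrxR1, dispensed at 90 nM, was prereduced with 400 uM NADPH (final) for 5 min at ~22 deg C, then incubated with compound 15 min before 400 uM selenite. A first-read NADPH fluorescence drop versus no-compound background flagged substrates.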
# IDH1 R132H inh – blocks human mutant IDH1 R132H enzyme; O75874; IDH1-R132H enzyme, NADPH consumption, diaphorase/resazurin fluorescence; Potency, µM (top dose mostly 76.6 µM), for inactives: at the highest dose activity change, negative = inhibition, most hits filed as inhibitors; actives 0.093% (n = 390,000); note: potency is the fitted concentration of half-maximal effect; nearly all actives have a fitted effect of over 65% in size
#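 IDH1-R132H (0.5 ug/mL) preincubated 30 min with compound, then NADPH (0.016 mM) and alpha-KG (2 mM) added; 80 min at RT, pH 7.5. Remaining NADPH coupled via diaphorase/resazurin to fluorescence (540/590 nm); concentration-response curves normalized to no-enzyme control.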
# Active calls of the source: *; ? = inconclusive; · = no result given; [ ] = another dose, or the depositor's remark. Unless noted, calls come from the whole dose curve; as a rule, active = well fitted curve in the direction sought with a large enough effect; inconclusive = small, poorly fitted or top-dose-only effect, or another doubt; inactive = no such curve, though single readings can be large; an effect the other way counts as inactive or inconclusive. % is set by controls: 0 for no effect and ±100 for the full control effect.
SMILES,FBPA coupling cs,TrxR1 inh,Eya2 phos inh,TrxR1 substrate,IDH1 R132H inh
CC(=O)Nc1ccc(-c2cn3ccsc3n2)cc1,-2,13%,3%,2%,-4%
CCN1C(=O)[C@H]2[C@@H](c3ccc(-c4ccc(F)cc4)c(OC)c3)N[C@@](C)(C(=O)OC)[C@H]2C1=O,·,79µM*,3%,1%,4%
Cc1ccc(-c2nc3ncccn3c2Nc2ccc3c(c2)OCCO3)o1,1,40µM*,17%,1%,5%
N#C/C(=C\c1ccc([N+](=O)[O-])o1)c1nc2ccccc2[nH]1,0,2.8µM*,7%,4%,12%
COC1=CC(=O)C(O)=C(CCCCCCC/C=C/CCCCCCCC2=C(O)C(=O)C=C(OC)C2=O)C1=O,·,-1%,·,3%,-3%
CCOC(=O)C(=Cc1cc(=O)c(OC)co1)C(=O)OCC,1,3.5µM*,3%,2%,8%
O=[N+]([O-])c1ccc(O/N=[N+](\[O-])N2CCN(c3ncccn3)CC2)c([N+](=O)[O-])c1,·,14µM*,·,10%[0.457 µM],·
O=C1C(Nc2ccccc2)=C/C(=N/S(=O)(=O)c2cccs2)c2ccccc21,-38*,-35%,-7%,-15%,17%
O=c1oc2ccccc2nc1/C=C(\O)c1ccccc1,3,-2%,9%,-11%,-3%
CN(C)CCNc1oc(COc2ccc(Cl)cc2Cl)nc1C#N,-2,-13%,-14%,9%[57.1 µM],-5%
CC(=O)/C=C/n1c(=S)oc2ccccc21,1,3.2µM*,4%,-3%[57.1 µM],4%
OCC1O[C@H]([S-])[C@H](O)[C@@H](O)[C@@H]1O.[Au+] (some centres undefined),·,0.25µM*,-3%,13%[57.1 µM],·
COC1=CC(=O)c2c(ccc3ncnc(N)c23)C1=O,·,?,·,79µM*,22%
CN(C1=C(N2CCOCC2)C(=O)c2ccccc2C1=O)c1ccccc1,-40*,?,-8%,1%,1%
Cc1cc2c(cc1Cl)N(C(=O)Nc1ccc(Oc3cccnc3C)nc1)CC2,·,?,-2%,-9%[57.1 µM],·
CC(=O)[C@@H]1[C@@H]2C(=O)N(C3CCCCC3)C(=O)[C@@H]2C2c3ccccc3C=CN21 (some centres undefined),·,·,-8%,·,·
COC(=O)/C(=C/c1c[nH]c2ccccc12)NC(C)=O,0,9%[57.1 µM],-11%,1%[57.1 µM],8%
CCOC(=O)C1(C)Oc2ccccc2C(C(=O)OC)=C1C(=O)OC (centres undefined),2,32µM*,-11%,2%,0%
O=C(NCC1CCCO1)c1nn2c(C(F)(F)F)cc(-c3ccc(Br)o3)nc2c1Br (centres undefined),1,14µM*,20%,6%,-3%
CN1C=C/C(=C\c2cc[n+](C)c3ccccc23)c2ccccc21,-62*,21%,-2%,-1%,1%
O=C(CCS(=O)(=O)c1ccccc1)N1CCCc2ccccc21,-1,71µM*,11%,0%,-2%
CCCCNc1nc(C#N)nc(Nc2ccccc2)n1,0,·,·,·,·
C/C(=N\Nc1nnc(C)c(=O)[nH]1)C(=O)O,-51*,18%,-10%,10%,2%
CCC(C)Cn1cnc2c(Sc3c([N+](=O)[O-])ncn3C)nc(N)nc21 (centres undefined),·,2.8µM*,·,1%,7%
C=CCSC1=N/C(=C\c2ccc3c(c2)OCO3)C(=O)S1,4,-5%,-1%,-9%,1%
SMILES,FBPA coupling cs,TrxR1 inh,Eya2 phos inh,TrxR1 substrate,IDH1 R132H inh
Cc1cc2c(c(=O)o1)[C@@H](O)[C@H]1O[C@@H]1C2=O,0,·,·,·,·
Cc1ccc(-c2nc(CS(=O)CC(=O)NC3CCC(C)CC3)c(C)o2)cc1 (centres undefined),7,16µM*,2%,22%[57.1 µM],1%
NC(N)=N/N=C/c1ccccc1,1,11%[57.1 µM],-11%,6%[57.1 µM],-5%
O=C1c2[nH]nc(-c3ccccc3O)c2C(c2cccc(Cl)c2)N1Cc1ccco1 (centres undefined),-2,4%,-7%,-7%,?
C(=Nc1ccc2ccccc2n1)c1ccccn1,·,-13%,·,14%,·
Cn1c(=O)c([N+](=O)[O-])c(-n2ccnc2)c2ccccc21,2,10µM*,16%,11%[57.1 µM],0%
COC(=O)C[C@H]1c2ccccc2[C@H]2C(=C[C@@H](C)[C@H]3C(=O)N(O)C(=O)[C@H]32)N1C(=O)OC,2,·,·,·,·
COc1ccc(C(=O)CCS(=O)(=O)c2ccc(C)cc2)cc1OC,5,2.2µM*,-17%,7%,14%
CCN(Cc1ccncc1)Cc1c(O)ccc2ccccc12,-33*,5µM*,9%,12%[57.1 µM],14%
Cc1cc(C)n2nc(SCC(=O)N/N=C/c3cccc(Br)c3)nc2n1,-32*,10%,·,-5%,9%
COc1ccc(C(=O)OCCN2CCCCC2)cc1,0,-2%,-13%,-2%,0%
CCOC(=O)c1cc(C#N)c(SC(C(=O)N2CCCCC2)c2ccccc2)nc1C (centres undefined),·,?,·,-7%,·
Cc1cc2ccc(Cl)nc2nc1C,·,15%[0.0914 µM],·,12%[0.0914 µM],·
C[S+](C)CC(=O)c1ccc2ccccc2c1,·,-9%,·,-4%,·
O=S(=O)(NCC(c1cccs1)S(=O)(=O)c1ccccc1)c1ccc(F)cc1 (centres undefined),·,13µM*,·,-15%[57.1 µM],13%

# Bioassay records: PubChem, National Center for Advancing Translational Sciences (NCATS)
